Experiment [1] deals with human Ephrin type-A Receptor 1 (EphA1), EPHA1 (gene 2041) (UniProt P21709). The experiment is described as follows: NVS_ENZ_hEphA1: NovaScreen (NVS) Enzymatic Assay for human Ephrin type-A Receptor 1 (EphA1) (AID 2283158).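 Note: activity is signal loss versus DMSO meaning EphA1 kinase inhibition.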 The essentials:
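Cell-free kinase activity with recombinant protein, 1 hour after dosing; product separated by electrophoretic mobility shift, fluorescence read. Primary screen at 25 uM in duplicate; hits run as concentration-response up to 50 uM, relative to DMSO.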

The target in experiment [2] is human Matrix Metalloproteinase-9 (MMP9), MMP9 (gene 4318) (UniProt P14780). The experiment is described as follows: NVS_ENZ_hMMP9: NovaScreen (NVS) Enzymatic Assay for human Matrix Metalloproteinase-9 (MMP9) (AID 2283190).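 Note: cell-free recombinant MMP9 protease activity read by fluorescent substrate signal; active means inhibition seen as loss of fluorescence signal versus DMSO.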 In a few lines: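 Screening concentration 25 uM, duplicate wells, then dose series for confirmation. Cell-free enzymatic reaction measured by fluorescence intensity 1 h post-dosing; decreased signal versus DMSO taken as activity.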
Sequence of human Matrix Metalloproteinase-9 (MMP9), MMP9 (gene 4318) (P14780 whole entry, looked up): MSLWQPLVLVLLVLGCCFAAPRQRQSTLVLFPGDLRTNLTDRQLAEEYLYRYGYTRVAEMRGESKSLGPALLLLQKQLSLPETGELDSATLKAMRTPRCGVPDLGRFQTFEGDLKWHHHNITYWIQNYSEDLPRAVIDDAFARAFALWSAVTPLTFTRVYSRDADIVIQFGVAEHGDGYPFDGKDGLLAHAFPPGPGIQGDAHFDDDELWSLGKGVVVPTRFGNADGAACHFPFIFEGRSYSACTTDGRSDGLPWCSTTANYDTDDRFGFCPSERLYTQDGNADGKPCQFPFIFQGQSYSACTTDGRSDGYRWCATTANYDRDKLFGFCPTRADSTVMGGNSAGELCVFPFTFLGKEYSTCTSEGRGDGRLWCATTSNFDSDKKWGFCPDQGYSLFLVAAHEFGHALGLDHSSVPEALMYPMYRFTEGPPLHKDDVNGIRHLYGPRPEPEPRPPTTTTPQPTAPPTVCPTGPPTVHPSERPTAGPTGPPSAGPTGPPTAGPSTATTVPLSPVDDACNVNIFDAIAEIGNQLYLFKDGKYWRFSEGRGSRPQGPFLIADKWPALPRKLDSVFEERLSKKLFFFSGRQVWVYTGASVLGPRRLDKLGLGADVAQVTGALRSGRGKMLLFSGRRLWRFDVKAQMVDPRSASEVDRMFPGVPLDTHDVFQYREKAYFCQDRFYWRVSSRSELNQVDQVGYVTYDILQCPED

The target of experiment [3] is human Elastase, ELANE (gene 1991) (UniProt P08246). The experiment is described as follows: NVS_ENZ_hElastase: NovaScreen (NVS) Enzymatic Assay for human Elastase (AID 2283153). The essentials:
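Cell-free elastase from human neutrophils, 1.5 h after dosing, activity read by absorbance. Primary screen in duplicate at 25 uM; hits (e.g., 30% inhibition) rerun in singleton concentration-response up to 50 uM, fitted versus DMSO.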

Experiment [4] deals with human Esterase Plasma (ES), BCHE (gene 590) (UniProt P06276). Kind of experiment: NVS_ENZ_hES: NovaScreen (NVS) Enzymatic Assay for human Esterase Plasma (ES) (AID 2283157). The essentials:
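Cell-free enzyme assay using esterase extracted from human plasma; colorimetric absorbance read 0.25 hour after dosing. Single-concentration duplicate screen at 25 uM, then concentration-response up to 50 uM; loss of signal scored against DMSO baseline.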

Experiment [5] concerns the target human FYN Proto-Oncogene, Src family Tyrosine Kinase (Fyn), FYN (gene 2534) (UniProt P06241). Kind of experiment: NVS_ENZ_hFyn: NovaScreen (NVS) Enzymatic Assay for human FYN Proto-Oncogene, Src family Tyrosine Kinase (Fyn) (AID 2283161). In a few lines:
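Recombinant enzyme with fluorescent substrate, product separated by electrophoretic mobility shift; read 1 h after dosing. Duplicate 25 uM single-point screen, actives retested in concentration series; loss of signal vs DMSO.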

Experiment [6] addresses human Janus Kinase 2 (Jak2), JAK2 (gene 3717) (UniProt O60674). Kind of experiment: NVS_ENZ_hJak2: NovaScreen (NVS) Enzymatic Assay for human Janus Kinase 2 (Jak2) (AID 2283169). The essentials:
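Cell-free recombinant human JAK2 enzyme activity assay, fluorescence/electrophoretic mobility shift read 1 h after dosing. Screened in duplicate at 25 uM, then concentration-response up to 50 uM; activity as signal loss relative to DMSO.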

The target of experiment [7] is Collagenase 3 (Homo sapiens) (UniProt P45452). Kind of experiment: NVS_ENZ_hMMP13: NovaScreen (NVS) Enzymatic Assay for human Matrix Metalloproteinase-13 (MMP13) (AID 2283182). In a few lines: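 Recombinant MMP13 cleaving fluorescent substrate, cell-free, measured 1 h after dosing. Primary duplicate screen at 25 uM; actives tested in concentration-response up to 50 uM; loss of signal relative to DMSO.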

Experiment [8] concerns the target human Matrix Metalloproteinase-3 (MMP3), MMP3 (gene 4314) (UniProt P08254). The experiment is described as follows: NVS_ENZ_hMMP3: NovaScreen (NVS) Enzymatic Assay for human Matrix Metalloproteinase-3 (MMP3) (AID 2283185). The essentials:
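Cell-free recombinant human MMP3 activity, fluorescence intensity read 1 h after dosing. Primary screen duplicate at 25 uM, actives retested in concentration series; loss of signal vs DMSO baseline.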

The target of experiment [9] is human Mitogen- and Stress-activated Protein Kinase-1 (Msk1), RPS6KA5 (gene 9252) (UniProt O75582). The experiment is described as follows: NVS_ENZ_hMsk1: NovaScreen (NVS) Enzymatic Assay for human Mitogen- and Stress-activated Protein Kinase-1 (Msk1) (AID 2283187). The essentials: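 Recombinant kinase with fluorescent substrate; product separated by electrophoretic mobility shift, read 1 h after dosing. Screened in duplicate at 25 uM; hits (e.g. ≥30% inhibition) tested in concentration–response up to 50 uM. DMSO baseline.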
Sequence of human Mitogen- and Stress-activated Protein Kinase-1 (Msk1), RPS6KA5 (gene 9252) (O75582 whole entry, looked up): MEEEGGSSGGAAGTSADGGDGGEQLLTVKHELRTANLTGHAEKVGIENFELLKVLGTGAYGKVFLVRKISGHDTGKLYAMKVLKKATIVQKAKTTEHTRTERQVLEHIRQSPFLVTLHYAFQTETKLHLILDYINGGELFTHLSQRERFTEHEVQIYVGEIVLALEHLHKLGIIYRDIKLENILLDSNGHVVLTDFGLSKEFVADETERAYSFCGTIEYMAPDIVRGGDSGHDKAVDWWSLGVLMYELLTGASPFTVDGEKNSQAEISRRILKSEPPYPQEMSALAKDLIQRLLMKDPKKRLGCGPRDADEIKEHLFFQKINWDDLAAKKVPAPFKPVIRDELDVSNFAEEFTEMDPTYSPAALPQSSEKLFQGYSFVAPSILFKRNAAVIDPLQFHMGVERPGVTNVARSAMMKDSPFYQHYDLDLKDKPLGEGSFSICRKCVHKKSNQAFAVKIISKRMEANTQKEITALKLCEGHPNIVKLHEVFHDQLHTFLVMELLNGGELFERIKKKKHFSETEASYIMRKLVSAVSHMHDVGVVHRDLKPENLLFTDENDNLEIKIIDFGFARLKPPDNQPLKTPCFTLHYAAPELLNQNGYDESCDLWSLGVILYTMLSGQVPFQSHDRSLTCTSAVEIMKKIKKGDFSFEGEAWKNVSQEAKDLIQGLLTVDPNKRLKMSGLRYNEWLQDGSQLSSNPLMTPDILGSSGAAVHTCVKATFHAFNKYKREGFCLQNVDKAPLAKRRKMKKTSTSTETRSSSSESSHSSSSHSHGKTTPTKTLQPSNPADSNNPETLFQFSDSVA

The target in experiment [10] is human Phosphodiesterase 4A1 (PDE4A1), PDE4A (gene 5141) (UniProt P27815). The experiment is described as follows: NVS_ENZ_hPDE4A1: NovaScreen (NVS) Enzymatic Assay for human Phosphodiesterase 4A1 (PDE4A1) (AID 2283191). In a few lines: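 Cell-free recombinant human PDE4A1 with fluorescent substrate; product separated by electrophoretic mobility shift, 1 h. Screened at 25 uM, then up to 50 uM in concentration-response; loss of signal fitted against DMSO.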
Sequence of human Phosphodiesterase 4A1 (PDE4A1), PDE4A (gene 5141) (P27815 whole entry, looked up): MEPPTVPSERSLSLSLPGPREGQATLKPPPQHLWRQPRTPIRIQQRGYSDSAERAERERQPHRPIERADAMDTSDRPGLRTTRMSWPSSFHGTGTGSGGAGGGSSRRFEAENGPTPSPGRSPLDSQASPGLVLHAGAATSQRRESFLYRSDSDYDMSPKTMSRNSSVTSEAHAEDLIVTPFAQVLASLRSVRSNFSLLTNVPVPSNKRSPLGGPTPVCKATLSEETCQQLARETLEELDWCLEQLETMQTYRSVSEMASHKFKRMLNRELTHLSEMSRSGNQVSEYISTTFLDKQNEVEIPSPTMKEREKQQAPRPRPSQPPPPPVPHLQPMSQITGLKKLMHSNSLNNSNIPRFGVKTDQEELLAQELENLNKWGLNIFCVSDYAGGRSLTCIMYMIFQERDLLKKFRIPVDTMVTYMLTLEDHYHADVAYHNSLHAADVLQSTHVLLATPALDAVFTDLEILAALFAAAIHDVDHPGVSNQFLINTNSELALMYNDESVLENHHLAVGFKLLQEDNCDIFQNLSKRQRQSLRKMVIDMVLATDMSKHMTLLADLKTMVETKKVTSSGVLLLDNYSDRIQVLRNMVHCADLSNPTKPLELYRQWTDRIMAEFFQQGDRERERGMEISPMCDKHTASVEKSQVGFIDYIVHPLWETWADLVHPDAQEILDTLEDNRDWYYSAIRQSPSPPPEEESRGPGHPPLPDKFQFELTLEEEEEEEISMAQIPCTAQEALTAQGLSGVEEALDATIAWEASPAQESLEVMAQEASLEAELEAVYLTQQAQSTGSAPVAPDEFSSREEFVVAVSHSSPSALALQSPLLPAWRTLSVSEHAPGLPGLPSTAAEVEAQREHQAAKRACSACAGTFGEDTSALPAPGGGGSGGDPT

Experiment [11] has as its target cAMP-dependent protein kinase catalytic subunit alpha (Homo sapiens) (UniProt P17612). The experiment is described as follows: NVS_ENZ_hPKA: NovaScreen (NVS) Enzymatic Assay for human Protein Kinase A (PKA) (AID 2283192). In a few lines: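 Recombinant human PKA with specific fluorescent substrate, product separated by electrophoretic mobility shift, read 1 h after dosing. Primary screen at 25 uM in duplicate; actives then run in concentration-response up to 50 uM, activity relative to DMSO.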

In experiment [12] the target is human Phosphodiesterase 5 (PDE5), PDE5A (gene 8654) (UniProt O76074). Kind of experiment: NVS_ENZ_hPDE5: NovaScreen (NVS) Enzymatic Assay for human Phosphodiesterase 5 (PDE5) (AID 2283194). The essentials:
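Recombinant human PDE5 with specific substrate, read 1 h after dosing by fluorescence with electrophoretic mobility-shift separation of substrate and product. Initial single-concentration duplicate screen at 25 uM, actives followed in concentration series; loss of activity versus DMSO.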

For experiment [13], the target named is human Protein Tyrosine Phosphatase Non-receptor Type 1 (PTPN1), PTPN1 (gene 5770) (UniProt P18031). Kind of experiment: NVS_ENZ_hPTPN1: NovaScreen (NVS) Enzymatic Assay for human Protein Tyrosine Phosphatase Non-receptor Type 1 (PTPN1) (AID 2283201). The essentials: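 Cell-free fluorogenic-substrate activity assay on recombinant enzyme, read 1.33 h after dosing by fluorescence and electrophoretic mobility shift; loss of signal vs DMSO baseline. Primary screen in duplicate at 25 uM, hits then run in concentration-response up to 50 uM.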

Experiment [14] deals with Tyrosine-protein phosphatase non-receptor type 11 (Homo sapiens) (UniProt Q06124). Kind of experiment: NVS_ENZ_hPTPN11: NovaScreen (NVS) Enzymatic Assay for human Protein Tyrosine Phosphatase Non-receptor Type 11 (PTPN11) (AID 2283202). The essentials:
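Recombinant human PTPN11 activity on a fluorescent substrate, with substrate/product separated by electrophoretic mobility shift; read 0.5 h after dosing, loss of signal vs DMSO. Duplicate 25 uM screen, then concentration-response up to 50 uM.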

Experiment [15] addresses human Insulin Receptor (InsR), INSR (gene 3643) (UniProt P06213). The experiment is described as follows: NVS_ENZ_hInsR: NovaScreen (NVS) Enzymatic Assay for human Insulin Receptor (InsR) (AID 2283168). In a few lines: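 Fluorescent substrate phosphorylation by recombinant kinase, product resolved by electrophoretic mobility shift, read 1 h after dosing. Screened in duplicate at 25 uM; hits (e.g., 30% inhibition) run in concentration-response to 50 uM; DMSO as baseline.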

Experiment [16] addresses Mitogen-activated protein kinase 3 (Homo sapiens) (UniProt P27361). The experiment is described as follows: NVS_ENZ_hMAPK3: NovaScreen (NVS) Enzymatic Assay for human Mitogen-Activated Protein Kinase 3 (MAPK 3) (AID 2283177). The essentials: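 Cell-free enzymatic assay with recombinant protein and specific substrate; fluorescence and electrophoretic mobility shift read-out 1 h after dosing. Primary screen duplicate at 25 uM; actives then run in concentration-response up to 50 uM, loss of signal versus DMSO.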

Experiment [17] addresses human Matrix Metalloproteinase-7 (MMP7), MMP7 (gene 4316) (UniProt P09237). The experiment is described as follows: NVS_ENZ_hMMP7: NovaScreen (NVS) Enzymatic Assay for human Matrix Metalloproteinase-7 (MMP7) (AID 2283183). In a few lines: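 Cell-free fluorescence enzymatic assay read 1 h after compound addition, activity loss analyzed against DMSO. Primary duplicate testing at 25 uM; compounds meeting threshold rerun in singleton concentration-response up to 50 uM.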

Experiment [18] has as its target human Matrix Metalloproteinase-2 (MMP2), MMP2 (gene 4313) (UniProt P08253). Kind of experiment: NVS_ENZ_hMMP2: NovaScreen (NVS) Enzymatic Assay for human Matrix Metalloproteinase-2 (MMP2) (AID 2283184). The essentials:
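Cell-free recombinant MMP2 activity with a fluorescent substrate, read 1 h after dosing. Primary screen in duplicate at 25 uM; actives then run in concentration series; loss of signal fitted versus DMSO.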

For experiment [19], the target named is Glycogen synthase kinase-3 beta (Homo sapiens) (UniProt P49841). The experiment is described as follows: NVS_ENZ_hGSK3b: NovaScreen (NVS) Enzymatic Assay for human Glycogen Synthase Kinase-3 beta (GSK3b) (AID 2283165). The essentials:
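Recombinant enzyme with specific fluorescent substrate, 1 h, product separated by electrophoretic mobility shift. Primary duplicate screen at 25 uM; actives (e.g. 30% inhibition) followed in singleton concentration-response to 50 uM. Signal loss fitted versus DMSO.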

Experiment [20] addresses Histone deacetylase 3 (Homo sapiens) (UniProt O15379). Kind of experiment: NVS_ENZ_hHDAC3: NovaScreen (NVS) Enzymatic Assay for human Histone Deacetylase 3 (HDAC3) (AID 2283163). In a few lines:
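Recombinant human HDAC3 with fluorescent substrate, 1 h after dosing; product separated from substrate by electrophoretic mobility shift and read by fluorescence. Primary screen at 25 uM in duplicate; actives (e.g. ≥30% inhibition) retested in concentration-response up to 50 uM.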

One may read the AC50 as the concentration giving half of the maximal activity seen.

SMILES strings stand for the structures. Where “and” joins values, the source holds several entries; their conditions need not be identical. Identical values can stand only once. Inconclusive results are not listed. Calls of active or inactive are those of the source. Rule for the calls: active = hit-call score of the fitted dose curve at least 0.9, where 1 is the maximum; inconclusive = response in the unintended direction; inactive = score below 0.9.

Sequence of human Ephrin type-A Receptor 1 (EphA1), EPHA1 (gene 2041) (P21709 whole entry, looked up): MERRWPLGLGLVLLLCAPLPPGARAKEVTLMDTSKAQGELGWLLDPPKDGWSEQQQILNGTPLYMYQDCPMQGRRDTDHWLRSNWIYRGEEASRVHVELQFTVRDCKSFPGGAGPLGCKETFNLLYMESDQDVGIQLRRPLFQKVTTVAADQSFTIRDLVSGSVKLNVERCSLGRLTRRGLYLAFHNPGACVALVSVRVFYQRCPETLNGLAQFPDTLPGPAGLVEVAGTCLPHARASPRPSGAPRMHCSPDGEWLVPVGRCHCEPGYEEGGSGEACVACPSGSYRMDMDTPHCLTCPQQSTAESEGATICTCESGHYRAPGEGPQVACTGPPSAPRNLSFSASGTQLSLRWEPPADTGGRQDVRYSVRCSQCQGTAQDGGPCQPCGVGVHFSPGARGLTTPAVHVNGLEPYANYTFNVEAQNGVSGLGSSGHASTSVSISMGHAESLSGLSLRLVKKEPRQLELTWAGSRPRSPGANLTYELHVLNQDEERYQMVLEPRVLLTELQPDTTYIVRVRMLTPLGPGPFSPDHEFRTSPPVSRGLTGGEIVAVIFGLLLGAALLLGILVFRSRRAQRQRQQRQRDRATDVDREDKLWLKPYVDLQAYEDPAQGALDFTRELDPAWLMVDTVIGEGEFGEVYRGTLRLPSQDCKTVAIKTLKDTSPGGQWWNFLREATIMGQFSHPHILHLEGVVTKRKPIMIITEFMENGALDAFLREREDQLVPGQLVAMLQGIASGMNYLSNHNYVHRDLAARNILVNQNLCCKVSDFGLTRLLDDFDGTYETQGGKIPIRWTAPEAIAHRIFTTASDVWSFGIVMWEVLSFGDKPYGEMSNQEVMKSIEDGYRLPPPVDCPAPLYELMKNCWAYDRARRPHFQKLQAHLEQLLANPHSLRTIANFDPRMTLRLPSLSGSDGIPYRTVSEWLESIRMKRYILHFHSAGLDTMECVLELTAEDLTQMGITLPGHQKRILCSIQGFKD
Sequence of human Esterase Plasma (ES), BCHE (gene 590) (P06276 whole entry, looked up): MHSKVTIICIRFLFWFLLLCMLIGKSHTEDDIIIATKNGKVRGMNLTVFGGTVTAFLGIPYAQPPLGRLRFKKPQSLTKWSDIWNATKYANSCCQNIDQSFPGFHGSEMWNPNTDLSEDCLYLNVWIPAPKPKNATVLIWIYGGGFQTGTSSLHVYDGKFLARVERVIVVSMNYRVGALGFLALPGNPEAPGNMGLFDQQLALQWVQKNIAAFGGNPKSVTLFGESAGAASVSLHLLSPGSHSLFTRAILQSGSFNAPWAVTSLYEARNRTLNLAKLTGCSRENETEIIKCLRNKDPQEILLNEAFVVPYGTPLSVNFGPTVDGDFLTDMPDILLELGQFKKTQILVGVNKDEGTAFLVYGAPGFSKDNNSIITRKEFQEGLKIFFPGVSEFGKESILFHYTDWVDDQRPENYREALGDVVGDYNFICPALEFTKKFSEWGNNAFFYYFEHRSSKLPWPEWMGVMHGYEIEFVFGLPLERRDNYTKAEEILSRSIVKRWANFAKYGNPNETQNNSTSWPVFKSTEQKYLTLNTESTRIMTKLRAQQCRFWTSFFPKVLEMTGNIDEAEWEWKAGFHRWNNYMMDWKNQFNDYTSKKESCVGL
Sequence of human FYN Proto-Oncogene, Src family Tyrosine Kinase (Fyn), FYN (gene 2534) (P06241 whole entry, looked up): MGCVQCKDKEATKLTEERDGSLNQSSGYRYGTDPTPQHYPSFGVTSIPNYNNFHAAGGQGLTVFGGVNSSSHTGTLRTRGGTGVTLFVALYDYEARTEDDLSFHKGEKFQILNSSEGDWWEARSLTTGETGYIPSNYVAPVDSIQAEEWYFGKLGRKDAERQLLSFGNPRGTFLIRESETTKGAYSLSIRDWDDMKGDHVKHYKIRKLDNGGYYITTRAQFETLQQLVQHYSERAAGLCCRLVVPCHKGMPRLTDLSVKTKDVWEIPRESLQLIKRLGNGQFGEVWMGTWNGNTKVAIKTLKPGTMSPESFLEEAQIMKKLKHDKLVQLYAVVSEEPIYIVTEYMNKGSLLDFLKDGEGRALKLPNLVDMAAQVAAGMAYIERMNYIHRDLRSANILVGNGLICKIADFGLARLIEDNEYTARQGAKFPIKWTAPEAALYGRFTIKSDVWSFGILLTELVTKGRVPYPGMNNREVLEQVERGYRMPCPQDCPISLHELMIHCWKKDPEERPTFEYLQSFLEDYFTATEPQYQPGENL
Sequence of human Matrix Metalloproteinase-3 (MMP3), MMP3 (gene 4314) (P08254 whole entry, looked up): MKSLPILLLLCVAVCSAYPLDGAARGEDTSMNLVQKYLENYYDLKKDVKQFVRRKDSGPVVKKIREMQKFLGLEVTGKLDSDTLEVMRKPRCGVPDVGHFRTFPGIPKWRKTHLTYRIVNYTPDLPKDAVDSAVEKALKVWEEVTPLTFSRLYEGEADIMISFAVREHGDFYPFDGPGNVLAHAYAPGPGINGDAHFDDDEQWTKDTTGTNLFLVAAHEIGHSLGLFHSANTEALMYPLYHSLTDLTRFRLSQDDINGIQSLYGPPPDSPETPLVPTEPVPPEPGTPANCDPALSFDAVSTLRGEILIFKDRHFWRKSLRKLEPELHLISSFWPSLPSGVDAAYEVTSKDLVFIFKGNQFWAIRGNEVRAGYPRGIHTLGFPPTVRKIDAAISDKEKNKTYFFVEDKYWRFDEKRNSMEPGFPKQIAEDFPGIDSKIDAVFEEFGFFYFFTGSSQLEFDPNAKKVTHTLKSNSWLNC

Consider `NC(=O)c1c(Cl)cccc1Cl`, for which, in [1], the compound was classed as inactive.
Take `C=CCOCC(O)CO` (centres undefined): the AC50 in experiment [2] is 1.68 µM (active).
As for `N#CCCCC(C#N)CCC#N` (centres undefined), the outcome in [1] was inactive.
`OCCN1CCOCC1`: the AC50 in experiment [2] is 4.96 µM (active).
For `O=C(c1ccc(OCCN2CCCCC2)cc1)c1c(-c2ccc(O)cc2)sc2cc(O)ccc12`, the AC50 was 21 µM (active) in experiment [3]; 35.6 µM (active) in experiment [5]; 25 µM (active) in experiment [6]; 17.4 µM (active) in experiment [7]; 22.1 µM (active) in experiment [9]; 16.7 µM (active) in [11]. Also, the AC50 in experiment [12] is 4.96 µM (active); in [13], 5.48 µM (active); in [14], 28 µM (active). Besides, the outcome in experiment [4], in experiment [1], in [8] and in experiment [10] was inactive.
Regarding `Nc1ccc(N)c([N+](=O)[O-])c1`, in [1], the compound was classed as inactive. Besides, the AC50 in [2] is 4.96 µM (active) and 1.02 µM (active).
Take `CC1(C)CC(=O)CC(C)(C)N1`: the compound was classed as inactive in [1].
Still for that read-out and setting: the entry for `CCC(CC)CO` is “inactive”; for `CCCCCCCC1CCCC1=O` (centres undefined) it is “inactive”; for `c1ccc(Sc2ccccc2)cc1` it is “inactive”.
On to `O=C1OC2(c3ccc(O)cc3Oc3cc(O)ccc32)c2ccccc21`, for which the result in experiment [4] was inactive.
Regarding `CCOC(=O)C=Cc1ccccc1`, the outcome in experiment [1] was inactive.
Same read-out and setting: the entry for `CC(C)OB(OC(C)C)OC(C)C` is “inactive”; for `CC(CO)(CO)[N+](=O)[O-]` it is “inactive”.
As to `Cc1cc(N)n(-c2ccccc2)n1`, the call in [1] was inactive.
For the compound `C=CC(=O)OCC(CO)(COC(=O)C=C)COC(=O)C=C`, the AC50 in experiment [2] was 10.5 µM (active).
`CC/C=C\C#N`: in experiment [4], the result was inactive.
Regarding `CC/C(=C(\c1ccccc1)c1ccc(OCCN(C)C)cc1)c1ccccc1`, the compound was called inactive in experiment [1], in experiment [15], in experiment [16], in experiment [17], in experiment [18] and in experiment [9]. The compound was called inactive in experiment [2] and in experiment [11]. Besides, the AC50 in [5] was 22.9 µM (active); in experiment [6], 11.1 µM (active); in experiment [7], 42.5 µM (active); in experiment [10], 27.9 µM (active).
Take `CCCOC(=O)CC`: in experiment [2], the AC50 is 6.89 µM (active).
Take `C=C(C)C(=O)OCCC[Si](OC)(OC)OC`: the AC50 in experiment [1] was 25 µM (active).
Take `C1COCO1`: in experiment [1], the result was inactive.
Still for that read-out and setting: the entry for `NC(=O)NC(N)=O` is “inactive”.
`CCCCCCCCCO`: the AC50 in experiment [2] is 10.6 µM (active).
On to `N#CCCNCCC#N`, for which the AC50 in experiment [1] was 21.8 µM (active).
On to `CCOC(=O)C(=O)OCC`, for which the call in [1] was inactive. Also, in experiment [2], the concentration at half-maximal activity (AC50) was 4.5 µM (active).
On to `CC(=O)C1C(=O)C=C(C)OC1=O` (centres undefined), for which the AC50 in [1] is 39.1 µM (active).
For the compound `Cc1ccc(C(C)(C)O)cc1`, the concentration at half-maximal activity (AC50) in [1] is 44.3 µM (active); in experiment [2], 4.24 µM (active).
`C=C(C)C(N)=O`: the result in experiment [19] and in experiment [12] was inactive.
As to `CCCCOCCOCCO`, the outcome in experiment [12] was inactive.
Consider `C[C@]12CC[C@@H]3c4ccc(O)cc4CC[C@H]3[C@@H]1CC[C@@H]2O`, for which the result in [20] was inactive.
On to `CC(C)(O)CCc1ccccc1`, for which the call in experiment [2] was inactive.
As to `COC(=O)c1ccc(C(=O)OC)cc1`, the outcome in experiment [2] was inactive.
